Experimental data taken from PubChem BioAssay (NCI).
Several values for one entry are separate records, joined by “and”; a condition that tells them apart may be missing. Identical values can stand only once. The panel holds about 79,000 compounds, 15% with a hit somewhere; the sample as a whole holds those more often. Activity calls are given as the source filed them. Cut-off read from the data, not from the text of the source: active = growth inhibition above about 70%; inactive = the rest.

Columns and labels:
[1] = NCI Yeast Anticancer Drug Screen. Data for the rad50 strain (AID 155);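 note: 0% = growth of vehicle-only cultures of the same strain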; conditions: S. cerevisiae rad50 strain growth inhibition, stronger effect = higher value; at 50.0 µM unless noted
In short: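 Cells are treated with compound, grown, and their growth is then scored against vehicle-only cultures of the same repair-deficient yeast strain.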

[2] = NCI Yeast Anticancer Drug Screen. Data for the mec2-1 strain (AID 157); conditions: S. cerevisiae mec2-1 strain, stronger effect = higher value; at 50.0 µM unless noted
In short: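 Growth inhibition is read against vehicle-treated controls after compound exposure of the mec2-1 yeast strain, which is defective in DNA damage repair or cell cycle control.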

[3] = NCI Yeast Anticancer Drug Screen. Data for the sgs1 mgt1 strain (AID 161);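 note: 0% = growth of cultures given vehicle only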; conditions: S. cerevisiae sgs1 mgt1 strain, stronger effect = higher value; at 50.0 µM unless noted
In short: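 Percent growth inhibition was derived by comparing compound-exposed mutant yeast with vehicle-exposed cultures. The strain carries alterations in DNA damage repair.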

[4] = NCI Yeast Anticancer Drug Screen. Data for the cln2 rad14 strain (AID 165);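 note: 0% = growth equal to vehicle treated cultures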; conditions: S. cerevisiae cln2 rad14 strain, stronger effect = higher value; at 50.0 µM unless noted
In short: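 Growth inhibition, relative to vehicle-treated controls, is the read-out. The test organism is a yeast strain with defined genetic alterations, cln2 rad14.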

[5] = NCI Yeast Anticancer Drug Screen. Data for the bub3 strain (AID 167); conditions: S. cerevisiae bub3 mutant strain, stronger effect = higher value; at 50.0 µM unless noted
In short: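 Part of a panel of yeast mutants defective in DNA damage repair or cell cycle regulation. Each strain is grown with compound, and inhibition is calculated relative to solvent-treated cultures.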

[6] = NCI Yeast Anticancer Drug Screen. Data for the mlh1 rad18 strain (AID 175); conditions: S. cerevisiae mlh1 rad18 strain growth inhibition, stronger effect = higher value; at 50.0 µM unless noted
In short: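 Cells of a genetically altered yeast strain, deficient in DNA damage repair, were treated with compound. Their growth was then compared with that of vehicle-treated cultures to give inhibition.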

Measured: growth inhibition

N=C(N)CCNC(=O)C1CCC(N)=N1 (stereo not drawn)
inactive: [1] -4.85% | [2] -17.8% | [3] -13.9% | [4] 56.4% | [5] -28.1% | [6] -13.6%

COC(=O)C1CC2(CCC1=O)Cc1ccccc1C2=O (stereo not drawn)
inactive: [1] -15.5% | [2] -3.45% | [3] 28.5% | [4] 1.3% | [5] -4.25% | [6] -16.4%

CCOC(=O)C(CC/C=C\c1ccccc1)N1CCC[C@H]1C(=O)OC (stereo partly drawn)
inactive: [1] -7.9% | [2] -5% | [3] -11.9% | [4] 9.55% | [5] 2.75% | [6] -13.3%

CC1NC(=O)OC12CCCCC2 (stereo not drawn)
inactive: [1] 16.4% | [2] -3.55% | [3] -2.95% | [4] -27.6% | [5] -7.5% | [6] -30.4%

CN(C(=O)Cc1ccccc1)n1cn[n+](CC(=O)OC(C)(C)C)c1
inactive: [1] -3.65% | [2] -13.6% | [3] -12.4% | [4] -8.35% | [5] -24.6% | [6] -23.6%

O=C(O)c1cc(Cl)c2ccccc2c1O
inactive: [1] 46.8% | [2] 45.8% | [3] 46.8% | [4] 31.6% | [5] 42.1% | [6] 33.1%

O=C(O)c1ccccc1S(=O)Cc1ccc(Br)cc1 (stereo not drawn)
inactive: [1] -10.6% | [2] -10.6% | [3] -23.1% | [4] -6.1% | [5] -0.3% | [6] 3.5%

COc1ccc(C(C)c2cc(N=NC(N)=O)c(OC)cc2O)cc1 (stereo not drawn)
inactive: [1] -2.7% | [2] -3.6% | [3] -4.1% | [4] -4.25% | [5] 16.9% | [6] 12.7%

Oc1ccccc1C1CCCC1
inactive: [1] 5.55% | [2] -10% | [3] -4.75% | [4] 3.7% | [5] 0.25% | [6] -2.45%

CN(C)/N=C/C=C1\N=C(c2ccccc2)OC1=O
inactive: [1] 5.75% | [2] -10.6% | [3] -17.9% | [4] -45.7% | [5] -0.75% | [6] -10.9%

O=C(COc1ccc(Cl)cc1)Nc1cc(Cl)c(Cl)cc1Cl
inactive: [1] -1.55% | [2] -7.2% | [3] 3.1% | [4] -17.7% | [5] 11.2% | [6] 1.3%

O=C(O)c1cccc(C(=O)O)c1-c1c(C(=O)O)cccc1C(=O)O
inactive: [1] -5.2% | [2] 17.8% | [3] 7.7% | [4] -80.5% | [5] 7.45% | [6] 4.05%

CC(C)(O)CCO
inactive: [1] -38.4% | [2] -40.4% | [3] -17.4% | [4] -10.7% | [5] -25.9% | [6] -33.1%

COC(=O)C(NC(=O)c1ccccc1)C(c1ccc(Cl)cc1)P(=O)(OC)OC (stereo not drawn)
inactive: [1] -19.6% | [2] -1% | [3] 12% | [4] 22.2% | [5] -7.85% | [6] -17.9%

Nc1ncnc2c1c(-c1nnc(-c3ccccc3)c(-c3ccccc3)n1)cn2C1OC(CO)C(O)C1O (stereo not drawn)
inactive: [1] 44.1% | [2] -2.8% | [3] 38% | [4] -13.3% | [5] -4.25% | [6] 9.9%

Cc1cc(C)c2c(c1)sc1n[nH]c(=S)n12
inactive: [1] 14.1% | [2] 6.7% | [3] 9.05% | [4] -11.4% | [5] -10.8% | [6] 3.95%

CCOC(=O)CCN(CCC(=O)OCC)N(C)C
inactive: [1] 2.55% | [2] -6.45% | [3] -4.6% | [4] -8.85% | [5] 5.8% | [6] 2.8%

C/C(CC(=O)Nc1cc(Cl)c(Cl)cc1Cl)=N\NS(=O)(=O)c1ccc(C)cc1
inactive: [1] -3.05% | [2] -6.8% | [3] 3.35% | [4] -53.9% | [5] -1.2% | [6] 2.75%

CC(C)(C)OC(=O)N1CCC2(CC1)C(=O)NCN2c1ccccc1
inactive: [1] 23.4% | [2] 11.9% | [3] -3% | [4] 31.2% | [5] 0.7% | [6] -38.9%

CC1(C)OC(=O)N=C1c1ccccc1Cl
inactive: [1] -18.1% | [2] -18.4% | [3] -11.3% | [4] -11.4% | [5] -15.6% | [6] 7.65%

O=C(O)c1ccccc1C(=O)Nc1ccc(S(=O)(=O)Nc2nccs2)cc1
inactive: [1] -22.6% and -6.05% | [2] -15.9% and 9.8% | [3] -17.1% and 19.8% | [4] -4.7% and -20% | [5] -2.35% and -4.15% | [6] -18.5% and 25.6%

CCc1cc(C)c(C)cc1O
inactive: [1] -28.8% | [2] -31.6% | [3] -38.9% | [4] 0.5% | [5] -24.9% | [6] -22.4%

CC1=CCC2C(C)(C)CCCC2(C)C1COC1OC(OCC2C(C)=CCC3C(C)(C)CCCC23C)C2C1=CCC1C(C)(C)CCCC21C (stereo not drawn)
active: [1] 90% | [2] 89.2% | [3] 84.1% | [4] 89.6% | [5] 89.2% | [6] 88%

CC(CCC#CC(=O)O)OC1CCCCO1 (stereo not drawn)
inactive: [1] -14.9% | [2] -33% | [3] -2.05% | [4] 2.95% | [5] -15.1% | [6] -14.2%

CN1CCC(O)CC1
inactive: [1] 7.6% | [2] -23.4% | [3] -11.3% | [4] -0.35% | [5] 6.35% | [6] -3%

O=C(O)CSc1nc2ccccc2[nH]1
inactive: [1] 3.5% | [2] 1.55% | [3] -36% | [4] -13.9% | [5] -35.4% | [6] 10%

CCC(C)(CC=C(C)C)c1ccncc1 (stereo not drawn)
inactive: [1] -6.7% | [2] 1.95% | [3] 3.1% | [4] -16.8% | [5] 9.6% | [6] -9.6%

CC(=O)OCC1OC(n2c(-c3ccccc3)c(N=Nc3ccc(C)cc3)c(C)c(C#N)c2=S)C(OC(C)=O)C(OC(C)=O)C1OC(C)=O (stereo not drawn)
inactive: [1] -22.6% | [2] -25.1% | [3] -22.9% | [4] 4.05% | [5] -4.9% | [6] 1.1%

O=C(OCC(OC(=O)c1ccccc1)C(OC(=O)c1ccccc1)C(OC(=O)c1ccccc1)c1cnn(-c2ccccc2)n1)c1ccccc1 (stereo not drawn)
inactive: [1] 0.55% and 30.4% | [2] 3.85% and 38.2% | [3] -6.45% and 58.4% | [4] -13.4% and 47.3% | [5] -0.85% and 42.1% | [6] 12.9% and 34.9%

COC(=O)C(CCCCCCCC(C(=O)OC)c1nc2n(c1O)C(=N)N=N2)c1nc2n(c1O)C(=N)N=N2 (stereo not drawn)
inactive: [1] -20.6% | [2] -3.75% | [3] -7.95% | [4] 11.8% | [5] 10.2% | [6] 4.75%

CCCCOc1ccc(Nc2cc(Cl)ccc2C(=O)O)cn1
inactive: [1] -29.2% and 48.1% | [2] -14.2% and 23.7% | [3] -25.6% and 44.4% | [4] -12.6% and 37.7% | [5] -36.1% and 35% | [6] -22.6% and 25.1%

c1ccc(CN(Cn2cccn2)Cn2cccn2)nc1
inactive: [1] 7.15% | [2] -9% | [3] 23.1% | [4] 23.9% | [5] -0.4% | [6] 34.8%

CC(C)N(Cc1ccccc1)S(=O)(=O)c1n[nH]c(C(C)(C)C)n1
inactive: [1] 3.2% | [2] -27.1% | [3] -3.65% | [4] -5.8% | [5] -6.75% | [6] -0.75%

Cc1cnc2ccccc2c1/C=C/c1ccc(N(C)C)cc1
inactive: [1] -6.15% | [2] -0.1% | [3] 1.55% | [4] -121% | [5] 14.1% | [6] 14.1%

CC(C)(C)c1ccc(C(C)(C)C)c(N2C(=O)c3ccc4c5ccc6c7c(ccc(c8ccc(c3c48)C2=O)c75)C(=O)N(c2cc(C(C)(C)C)ccc2C(C)(C)C)C6=O)c1
inactive: [1] -15.2% | [2] -7.9% | [3] -4.25% | [4] -6.2% | [5] -11.9% | [6] -6.8%

CCC(=O)c1ccc(OC)cc1OC
inactive: [1] -13.6% | [2] 1.25% | [3] -4.8% | [4] -2.05% | [5] 4.4% | [6] -20.1%

O=c1oc(-c2ccc([N+](=O)[O-])cc2)nc2cc(Cl)ccc12
inactive: [1] 17.8% | [2] 9.15% | [3] 44.7% | [4] 8.85% | [5] 44.9% | [6] 18.6%

CC1(C)OCC2OC3(c4nc(C#N)c(N)o4)OC(C)(C)OC3C2O1 (stereo not drawn)
inactive: [1] -18.8% | [2] -7.05% | [3] -48% | [4] -1.7% | [5] -39.2% | [6] -75%
